Structures are written as SMILES. The whole screen tested about 340,000 compounds, of which about 2,500 (0.74%) were called active. This is one part of a sample in which actives are shown more often than they occur. A number with no mark means an inactive call.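 The calls were made as follows: active = inhibition above about 55% (limit read from the data); inactive = the rest.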

The experiment in a line: Gli-Sufu pathway antagonists, primary screen, luciferase luminescence, Sufu-KO-LIGHT cells, uHTS (AID 588413).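 Also: 0% = DMSO-treated cells and 100% = wells with medium but no cells.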 Conditions: Sufu-KO-LIGHT fibroblasts, Gli luciferase reporter luminescence; at 5 µM; hits give high values. Background: Reporter assays use an easily measured gene product as a stand-in for the process of interest.
Usually inhibition stands for the relative decrease from the control value, in per cent. `CCOc1cccc(=NC2CCCCC2)c2c(C)[nH]c(C)c12`: the inhibition is 79% (active). With `CC[C@H]1CC2CN3CCc4c([nH]c5ccccc45)C(C(=O)OC)(C2)C13` (stereo not given in full) the figure was 8.02%. Take `CC(C)Nc1nc(Cl)nc(NC(C)C)n1`: the inhibition is 1.26%. `CCOP(=O)(OCC)C(NC(=O)c1ccc(OC)cc1)C(Cl)(Cl)Cl` (stereo not given): the inhibition was -2.69%.

Take `COC(=O)C1=C(c2cc3ccccc3s2)C[C@@H]2CC[C@H]1N2C(=O)NC(C)C`: the inhibition was 9.18%. With `CCCCCCCCCCCCn1ccc(=N)cc1` the figure was 87.5% (active); with `Cc1ccccc1NC(=O)COC(=O)c1cc(C)n(C2CC2)c1C`, 0.92%; with `CC1=C2C(=O)C3C(CC=C4CC(OC5OC(O)C(O)C(O)C5CO)CCC43C)C2CCC12OC1CC(C)CNC1C2C` (stereo not given), -0.71%. Then `COC(=O)COc1cc(C)cc2oc(=O)c3c(c12)CCCC3`, with -1.17%; and `CC(=O)OC1C2(CC3N4C(=O)C5(CO)SSC4(CC31O)C(=O)N5C)OC(C)C(C)(C)C2=O` (stereo not given), with 85.7% (active); and `Cc1cc(C)c2c(c1)NP(=S)(c1ccccc1)N2` (stereo not given), with -6.68%. Then `CCOP(=O)(OCC)C(NC(=O)c1ccc(C)cc1)C(Cl)(Cl)Cl` (stereo not given), with 2.77%.

For `N[C@@H](Cc1c[nH]c2ccccc12)c1nnc(SCc2c(F)cccc2Cl)o1`, the inhibition is -1.34%. With `O=C(C1CC(=O)N(C2CCCC2)C1)N1CCC2(CC1)OCCO2` (stereo not given) the figure was -2.84%; with `O=C1C2(Cl)C3(Cl)C4(Cl)C(Cl)(Cl)C5(Cl)C3(Cl)C1(Cl)C5(Cl)C24Cl` (stereo not given), -3.44%. With `O=C(O)CCn1cc(C=C2C(=O)NC(=S)NC2=O)c(-c2cccc(Br)c2)n1` the figure was -2.59%; with `CCOc1ccc(-c2cc(C)[n+](CCN(CC)CC)c(-c3ccc(OCC)cc3)c2)cc1`, 77.8% (active). Take `O=C1/C(=C\c2ccc3c(c2)OCO3)N2CCC1CC2`: the inhibition is 16.5%.

`CN(C)CC1Oc2ccccc2OC1(O)c1ccccc1` (stereo not given): the inhibition is -3.73%.

For the compound `COc1ccc(-c2nn(CCC#N)cc2C(=O)Nc2ccc(C(C)=O)cc2)cc1`, the inhibition is -28.4%. With `O=C1NC(=O)C(CCc2ccccn2)(Cc2cccc(Cl)c2Cl)C(=O)N1c1ccc(Br)cc1` (stereo not given) the figure was 0.16%.

Turning to `CC(C)CN1CCN(Cc2ccccc2C(F)(F)F)CC1CCO` (stereo not given), the inhibition is 20.7%. Then `CCN(CC)CCOC(=O)c1cc2cc(COC)ccc2o1`, with 0.39%; and `CNC(=O)Nc1ccc(C(O)(C(=O)OC)C(F)(F)F)cc1` (stereo not given), with 11.8%; and `CC1=CC(=Cc2sc3ccccc3[n+]2C)C=C(C)O1`, with 80.9% (active).

Consider `CCC(C)(O)C(=O)OC1C(=O)OC2CC3C(C)=CC(=O)C(O)C3(C)C3C4(O)OCC23C1C(C)C4O` (stereo not given), for which the inhibition is 82% (active). With `C=CCN(CC=C)C(=O)Nc1ccc(OCC)cc1` the figure was -12.4%; with `COc1ccc(NC(=O)c2cn(CCC#N)nc2-c2ccc([N+](=O)[O-])cc2)cc1`, 6.35%; with `COc1cc(-n2c(=S)[nH]c3ccc(C)cc3c2=O)c(Cl)cc1Cl`, -14.6%. Then `Cc1ccnc(-n2c(C)cc(/C=C3\C(=O)NC(=S)N(C)C3=O)c2C)c1`, with 7.71%.

Values taken from PubChem BioAssay AID588413 (Sanford-Burnham Center for Chemical Genomics, 2011).
